In PubChem BioAssay (Tox21):
Values without a mark were called inactive. Inconclusive results are not listed. Entries that show only a call come without a potency. Activity calls are given as the source filed them. Unless noted, calls come from the whole dose curve; as a rule, active = well fitted curve in the direction sought with a large enough effect in the repeat runs; inconclusive = weak or mixed curves; inactive = no such curve, though single readings can be large; an effect the other way counts as inactive or inconclusive.

Columns and labels:
[1] = qHTS assay to identify small molecule antagonists of the estrogen receptor alpha (ER-alpha) signaling pathway using the BG1 cell line in the presence of 0.1 nM 17-beta-estradiol - cell viability counter screen (AID 1259241); note: nearly all actives have a fitted effect of over 40% in size
Method in brief: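 Cells were plated and left 24 hr, compounds in DMSO were pinned in, 17beta-estradiol was added to 0.1 nM final, and after 22 hr CellTiter-Fluor reagent was added for 30 min before fluorescence was read.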

[2] = qHTS assay to identify small molecule antagonists of the androgen receptor (AR) signaling pathway using the MDA cell line in the presence of 0.5 nM R1881 - cell viability counter screen (AID 1259242); note: nearly all actives have a fitted effect of over 45% in size
Method in brief: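 qHTS format. MDA-kb2 (MMTV-luc, AR/GR responsive) + cpd + 0.5 nM R1881 final, 16 hr 37C/0% CO2 → CellTiter-Fluor 30 min → fluorescence intensity.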

[3] = target: Estrogen receptor (Homo sapiens) (UniProt P03372); assay: qHTS assay to identify small molecule antagonists of the estrogen receptor alpha (ER-alpha) signaling pathway using the BG1 cell line in the presence of 0.1 nM 17-beta-estradiol (AID 1259244); note: nearly all actives have a fitted effect of over 50% in size
Method in brief: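 Reporter is a stably transfected luciferase under four estrogen responsive elements in VM7Luc4E2 cells expressing native full-length ER-alpha; inhibition of 0.1 nM (final) 17beta-estradiol-driven signal over 22 h is read by luminescence.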

[4] = qHTS assay to identify small molecule HDAC inhibitors (AID 1259364);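 note: wild-type HCT-116 cells with endogenous class I/II HDAC activity; top concentration of the series differs between compounds; nearly all actives have a fitted effect of over 45% in size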
Method in brief: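 Quantitative high-throughput format: overnight-seeded HCT-116 cells got compounds for 2 hr at 37C; HDAC-Glo I/II reagent added, 30 min RT, luminescence measured.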

[5] = qHTS assay to identify small molecule HDAC inhibitors - cell viability counter screen (AID 1259365); note: series mostly up to about 92 µM; nearly all actives have a fitted effect of over 50% in size
Method in brief: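 Counter screen in wild-type HCT-116 cells: compounds dissolved in DMSO are pin-transferred onto overnight-plated cells and left 2hr at 37C. ATP-based CellTiter-Glo luminescence then measures viable cells.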

[6] = qHTS assay to identify small molecule agonists of the sonic hedgehog signaling (Shh) pathway - cell viability counter screen (AID 1259366); note: nearly all actives have a fitted effect of over 50% in size
Method in brief: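 Cells are plated at 2,000 per well and left 4hr at 37C, 5% CO2 before compound addition. After 23hr of treatment, CellTiter-Fluor reagent is added for 1hr at 37C and fluorescence is measured.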

[7] = qHTS assay to identify small molecule antagonists of the sonic hedgehog signaling (Shh) pathway - cell viability counter screen (AID 1259367); note: nearly all actives have a fitted effect of over 55% in size
Method in brief: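 Fluorescence read-out (CellTiter-Fluor, 1 hr at 37C) taken after 23 hr compound treatment of 3T3 Gli1-Luc cells stimulated with conditioned medium. Cells were seeded at 2,000 per well and pre-incubated 4 hr.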

[8] = target: Estrogen receptor beta (Homo sapiens) (UniProt Q92731); assay: qHTS assay to identify small molecule agonists of the estrogen receptor beta (ER-beta) signaling pathway (AID 1259377; active = well fitted activation curve with a large enough effect in the signal ratio in the repeat runs, not every such curve was filed as active; the % refers to the signal ratio; note: potency is the fitted concentration of half-maximal effect)
Method in brief: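 Agonist mode cell assay in GripTite HEK293T cells expressing an ER-beta fusion that drives beta-lactamase from an Upstream Activator Sequence; 16 hr compound exposure at 37C, then 2 h LiveBLAzer B/G FRET substrate at room temperature, fluorescence read-out.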

[9] = target: Estrogen receptor beta (Homo sapiens) (UniProt Q92731); assay: qHTS assay to identify small molecule antagonists of the estrogen receptor beta (ER-beta) signaling pathway (AID 1259378; active = well fitted inhibition curve with a large enough effect in the signal ratio in the repeat runs, not every such curve was filed as active; the % refers to the signal ratio)
Method in brief: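 ER-beta-UAS-bla HEK293T cells in 2% charcoal-stripped FBS medium treated with compound plus 1nM final 17-beta-estradiol for 16 hr at 37C. Beta-lactamase reporter read by FRET substrate fluorescence after 2 hours at room temperature.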

[10] = qHTS assay to identify small molecule agonists of the androgen receptor (AR) signaling pathway in the presence of an antagonist - cell viability counter screen (AID 1259379);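 note: MDA-kb2 human breast cancer cells carrying an MMTV luciferase reporter; series mostly up to about 92 µM; nearly all actives have a fitted effect of over 25% in size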
Method in brief: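 Nilutamide-containing (3.0uM final) MDA-kb2 cultures, 3,000 cells/well, were treated with compounds across 15 concentrations. After 16 hr at 37C with no CO2, cell viability was determined by CellTiter-Fluor fluorescence in the luciferase assay wells.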

[11] = qHTS assay to identify small molecule antagonists of the estrogen receptor beta (ER-beta) signaling pathway - cell viability counter screen (AID 1259382); note: series mostly up to about 92 µM; nearly all actives have a fitted effect of over 55% in size
Method in brief: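 Viability is scored by CellTiter-Glo luminescence (30 min, room temperature) in ER-beta-UAS-bla HEK293T wells already read for reporter fluorescence. Compound exposure lasts 16 hr at 37C alongside 1nM 17-beta-estradiol in charcoal-stripped serum medium.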

[12] = qHTS assay to identify small molecule agonists or antagonists of the thyroid stimulating hormone receptor (TSHR) signaling pathway - wild type cell line counter screen (AID 1259384; calls by dose curve)
Method in brief: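 Wild-type Hek293 cells, 800/well, 18 h at 37C, then compound with Ro20-1724 for 30 min RT. cAMP by HTRF (cAMP-d2/anti-cAMP cryptate), 1 h RT, fluorescence read. 15 concentrations, triplicates.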

[13] = target: Thyrotropin receptor (Homo sapiens) (UniProt P16473); assay: qHTS assay to identify small molecule antagonists of the thyroid stimulating hormone receptor (TSHR) signaling pathway (AID 1259385; calls by dose curve; note: nearly all actives have a fitted effect of over 20% in size)
Method in brief: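 TSHR-HEK293 cells (800/well) plated 18 h, then compounds with Ro20-1724 and TSH at 1.5 ng/mL final, 30 min at room temperature. cAMP quantified by HTRF (cAMP-d2/anti-cAMP-cryptate, 1 h); 15 concentrations in triplicate.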

[14] = qHTS assay to identify small molecule antagonists of the sonic hedgehog signaling (Shh) pathway (AID 1259369; calls by dose curve; note: nearly all actives have a fitted effect of over 45% in size)
Method in brief: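 Stable Gli1-Luc reporter NIH/3T3 clone; quantitative HTS in stimulated mode with conditioned medium. Luminescence measured after 24hr compound treatment at 37 C.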

[15] = qHTS assay to identify small molecule agonists of the estrogen receptor beta (ER-beta) signaling pathway - cell viability counter screen (AID 1259380); note: nearly all actives have a fitted effect of over 30% in size
Method in brief: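 Steps: plate ER-beta-UAS-bla HEK293T cells, rest 6 hr; add compounds in DMSO; incubate 16 hr at 37C, 5% CO2; add FRET substrate 2 hr; add CellTiter-Glo, wait 30 min at room temperature; read luminescence.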

[16] = qHTS assay to identify small molecule agonists of the sonic hedgehog signaling (Shh) pathway (AID 1259368; calls by dose curve;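 note: NIH/3T3-derived 3T3Gli1-Luc cells carrying a stable Gli1-driven firefly luciferase reporter; series mostly up to about 92 µM; nearly all actives have a fitted effect of over 15% in size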)
Method in brief: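 Quantitative high-throughput format using a Gli1-driven firefly luciferase reporter line derived from NIH/3T3 cells. After a 24 hr compound treatment at 37 C and 5% CO2, luminescence reported Gli1 response element activity.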

[17] = target: Estrogen receptor (Homo sapiens) (UniProt P03372); assay: qHTS assay to identify small molecule agonists of the estrogen receptor alpha (ER-alpha) signaling pathway in the presence of an antagonist (AID 1259383; calls by dose curve; note: top concentration of the series differs between compounds; nearly all actives have a fitted effect of over 15% in size)
Method in brief: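 Readout was ERE-driven luciferase luminescence in VM7Luc4E2 cells, which express full-length ER-alpha endogenously. Compounds were tested at 15 concentrations for 22hr alongside 10.0nM ICI-182,780 (final concentration).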

[18] = target: Androgen receptor (Homo sapiens) (UniProt P10275); assay: qHTS assay to identify small molecule agonists of the androgen receptor (AR) signaling pathway in the presence of an antagonist (AID 1259381; calls by dose curve; note: nearly all actives have a fitted effect of over 15% in size)
Method in brief: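 Reporter-gene luminescence from MDA-kb2 cells exposed 16hr at 37C (0% CO2) to 15-point compound titrations with 3.0uM final nilutamide as AR antagonist.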

Sequence of Thyrotropin receptor (Homo sapiens) (P16473 whole entry, looked up): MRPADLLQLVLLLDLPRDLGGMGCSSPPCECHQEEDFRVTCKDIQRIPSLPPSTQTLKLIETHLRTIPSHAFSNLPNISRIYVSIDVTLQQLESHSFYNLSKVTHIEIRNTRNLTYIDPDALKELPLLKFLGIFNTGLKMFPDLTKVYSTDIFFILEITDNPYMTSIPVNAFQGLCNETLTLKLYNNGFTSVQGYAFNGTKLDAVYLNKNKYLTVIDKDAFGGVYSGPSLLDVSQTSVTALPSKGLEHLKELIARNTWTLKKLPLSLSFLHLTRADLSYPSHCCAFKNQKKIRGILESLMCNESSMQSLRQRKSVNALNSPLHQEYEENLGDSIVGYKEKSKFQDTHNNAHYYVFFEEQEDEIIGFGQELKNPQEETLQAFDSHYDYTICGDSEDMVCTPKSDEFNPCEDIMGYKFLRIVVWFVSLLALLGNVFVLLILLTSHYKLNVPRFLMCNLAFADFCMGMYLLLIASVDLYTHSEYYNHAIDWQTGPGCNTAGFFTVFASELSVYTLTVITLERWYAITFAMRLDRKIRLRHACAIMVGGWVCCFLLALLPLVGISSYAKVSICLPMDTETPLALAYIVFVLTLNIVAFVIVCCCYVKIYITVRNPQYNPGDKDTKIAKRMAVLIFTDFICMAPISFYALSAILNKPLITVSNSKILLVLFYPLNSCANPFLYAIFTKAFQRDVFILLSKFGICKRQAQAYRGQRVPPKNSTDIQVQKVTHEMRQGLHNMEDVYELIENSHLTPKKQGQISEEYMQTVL
Sequence of Estrogen receptor (Homo sapiens) (P03372 whole entry, looked up): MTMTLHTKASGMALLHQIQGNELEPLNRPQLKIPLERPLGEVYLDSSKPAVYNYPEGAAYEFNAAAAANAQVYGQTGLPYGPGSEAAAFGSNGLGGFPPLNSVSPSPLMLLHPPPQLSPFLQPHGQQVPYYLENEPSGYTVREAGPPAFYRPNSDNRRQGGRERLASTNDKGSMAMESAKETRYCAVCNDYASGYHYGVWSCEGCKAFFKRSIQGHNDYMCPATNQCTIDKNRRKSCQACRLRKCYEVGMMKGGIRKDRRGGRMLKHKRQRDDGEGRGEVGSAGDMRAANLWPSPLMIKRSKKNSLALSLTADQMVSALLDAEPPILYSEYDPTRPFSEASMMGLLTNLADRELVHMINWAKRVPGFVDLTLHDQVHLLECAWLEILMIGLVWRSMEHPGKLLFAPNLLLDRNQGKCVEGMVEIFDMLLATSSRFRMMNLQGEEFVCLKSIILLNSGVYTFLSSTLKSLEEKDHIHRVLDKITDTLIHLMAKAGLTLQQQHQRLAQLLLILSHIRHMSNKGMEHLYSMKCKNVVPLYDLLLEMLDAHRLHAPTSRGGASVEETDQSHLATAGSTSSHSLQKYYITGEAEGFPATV
Sequence of Estrogen receptor beta (Homo sapiens) (Q92731 whole entry, looked up, the tested form may be a part): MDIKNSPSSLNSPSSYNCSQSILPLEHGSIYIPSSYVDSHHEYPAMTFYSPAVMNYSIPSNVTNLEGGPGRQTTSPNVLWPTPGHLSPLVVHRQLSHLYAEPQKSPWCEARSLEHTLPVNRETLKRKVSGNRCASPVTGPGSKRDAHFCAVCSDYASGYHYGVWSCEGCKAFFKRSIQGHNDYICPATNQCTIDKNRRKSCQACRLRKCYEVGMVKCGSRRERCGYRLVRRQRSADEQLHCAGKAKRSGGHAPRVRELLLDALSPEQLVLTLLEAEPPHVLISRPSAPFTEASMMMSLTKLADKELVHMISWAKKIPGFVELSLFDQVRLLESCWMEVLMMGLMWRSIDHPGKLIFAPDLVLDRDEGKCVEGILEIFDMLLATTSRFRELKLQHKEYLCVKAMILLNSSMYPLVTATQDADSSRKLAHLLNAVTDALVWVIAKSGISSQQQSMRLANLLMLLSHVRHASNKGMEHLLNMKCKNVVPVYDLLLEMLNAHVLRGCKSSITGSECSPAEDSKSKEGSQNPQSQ
Sequence of Androgen receptor (Homo sapiens) (P10275 whole entry, looked up): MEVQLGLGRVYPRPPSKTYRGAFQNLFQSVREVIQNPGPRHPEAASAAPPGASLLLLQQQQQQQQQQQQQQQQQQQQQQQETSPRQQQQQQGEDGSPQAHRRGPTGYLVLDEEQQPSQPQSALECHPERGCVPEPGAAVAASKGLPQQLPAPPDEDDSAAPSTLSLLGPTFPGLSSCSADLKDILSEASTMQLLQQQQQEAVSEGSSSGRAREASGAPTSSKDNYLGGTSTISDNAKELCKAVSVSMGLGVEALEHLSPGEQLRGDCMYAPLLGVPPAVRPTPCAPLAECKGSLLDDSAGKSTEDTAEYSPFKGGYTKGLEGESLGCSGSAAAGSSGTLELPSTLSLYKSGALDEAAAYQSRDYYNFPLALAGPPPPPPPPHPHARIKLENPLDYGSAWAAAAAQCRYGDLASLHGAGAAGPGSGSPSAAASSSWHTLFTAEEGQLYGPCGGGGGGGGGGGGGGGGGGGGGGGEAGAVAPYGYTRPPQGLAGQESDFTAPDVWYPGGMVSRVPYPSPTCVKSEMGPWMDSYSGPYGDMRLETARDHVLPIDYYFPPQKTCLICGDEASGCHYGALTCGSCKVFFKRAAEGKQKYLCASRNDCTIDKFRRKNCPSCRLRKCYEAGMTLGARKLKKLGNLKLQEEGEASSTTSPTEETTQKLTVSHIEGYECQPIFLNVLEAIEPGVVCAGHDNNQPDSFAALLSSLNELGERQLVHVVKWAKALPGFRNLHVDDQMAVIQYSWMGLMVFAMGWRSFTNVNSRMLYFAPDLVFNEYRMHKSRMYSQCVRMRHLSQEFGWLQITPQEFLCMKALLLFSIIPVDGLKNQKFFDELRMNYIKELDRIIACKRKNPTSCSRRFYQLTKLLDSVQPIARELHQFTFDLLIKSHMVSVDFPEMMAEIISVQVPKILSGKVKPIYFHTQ

Compound | outcome [1] | Potency [2] | Potency [3] | Potency [4] | outcome [5] | Potency [6] | Potency [7] | Potency [8] | outcome [9] | Potency [10] | Potency [11] | outcome [12] | outcome [13] | Potency [14] | Potency [15] | outcome [16] | Potency [17] | Potency [18]
O=C(Cl)C(Cl)Cl | inactive | inactive | inactive | inactive | inactive | inactive | inactive | inactive | inactive | inactive | inactive | inactive | inactive |  |  |  |  | 
Clc1nc(Cl)nc(Nc2ccccc2Cl)n1 | inactive | inactive | inactive | inactive | inactive | inactive | inactive |  | inactive |  | inactive | inactive | inactive | inactive | inactive |  |  | 
NC(=O)OCCCc1ccccc1 | inactive | inactive | inactive | inactive | inactive | inactive | inactive |  | inactive | inactive | inactive | inactive | inactive |  | inactive |  |  | 
COc1cc(CCN)cc(OC)c1OC | inactive | inactive | inactive | inactive | inactive | inactive |  |  |  | inactive | inactive | inactive | inactive | inactive | inactive | inactive | inactive | 
CC(C)(C1CCC(O)CC1)C1CCC(O)CC1 (stereo not given) | inactive | inactive | inactive | inactive | inactive | inactive |  | 21.7 µM (active) | inactive | inactive | inactive |  |  | inactive |  | inactive | inactive | 
CCN[C@H](C)Cc1cccc(C(F)(F)F)c1 | inactive | inactive | inactive | inactive | inactive | inactive | inactive |  |  | inactive | inactive | inactive | inactive | inactive | inactive |  |  | 
CC(C)(O)C(Cl)(Cl)Cl | inactive | inactive | inactive | inactive | inactive | inactive | inactive | inactive | inactive | inactive | inactive | inactive | inactive | inactive | inactive |  | inactive | 
CN(C)C1CCCCC1 | inactive | inactive | inactive | inactive | inactive | inactive | inactive |  |  | inactive | inactive |  |  |  | inactive | inactive | inactive | 
CCOC(=O)NC(C)(C)Cc1ccc(Cl)cc1 | inactive | inactive | inactive | inactive | inactive | inactive | inactive |  |  | inactive | inactive | inactive |  |  | inactive | inactive | inactive | inactive
O=C(Cl)OCc1ccccc1 | inactive | inactive | inactive | inactive | inactive | inactive | inactive | inactive | inactive | inactive | inactive | inactive | inactive | inactive | inactive |  |  | 
COc1cc(CC(C)N)cc(OC)c1OC (stereo not given) | inactive | inactive | inactive | inactive | inactive | inactive |  | inactive |  | inactive | inactive | inactive |  | inactive | inactive | inactive | inactive | 
CCN(CCO)CCn1c(Cc2ccccc2)nc2c1c(=O)n(C)c(=O)n2C | inactive | inactive | inactive | inactive | inactive | inactive |  |  | inactive | inactive | inactive | inactive |  | inactive |  | inactive | inactive | 
O=C(O)C(Br)(Br)Br | inactive | inactive | inactive | inactive | inactive | inactive | inactive |  |  | inactive | inactive | inactive | inactive |  | inactive | inactive |  | 
Cc1ccc(Cl)c(O)c1 | inactive | inactive | inactive | inactive | inactive | inactive | inactive |  |  | inactive | inactive | inactive | inactive |  | inactive | inactive | inactive | 
CC(C)(C)C(=O)Cl | inactive | inactive | inactive | inactive | inactive | inactive | inactive | inactive | inactive | inactive | inactive | inactive | inactive | inactive | inactive |  |  | 
